Hits are enriched below; roughly 0.44% of the tested compounds scored in any of these assays.
USP1-UAF1 inh = blocks the human USP1/UAF1 deubiquitinase complex | AID 743255 | recombinant USP1/UAF1, Ub-Rhodamine cleavage fluorescence | 390,000 compounds, 0.23% hits | Potency, µM (highest dose often 57.1 µM), without a hit: at the top dose activity change, negative = inhibition, most hits filed as inhibitors | O94782; also: % is scaled to controls: 0 for no effect and ±100 for the full control effect; nearly all actives have a fitted effect of over 60% in size
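1 nM enzyme complex + cpd, 15 min RT; start with Ub-Rho 150nM final; kinetic fluorescence ex 480/em 540, 6 reads q60 s. Buffer 50mM HEPES pH 7.8, 0.5mM EDTA, 0.1 mg/ml BSA, 1mM TCEP, 0.01% Tween-20.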
EPAC1 antagonist = antagonists of human EPAC1. 360,000 compounds, 0.14% hits. AID 720709. EPAC1 GEF assay, Rap1b-BODIPY-GDP exchange fluorescence. Potency, µM (doses to about 115 µM), without a hit: at the top dose activity change, negative = inhibition, actives largely listed as inhibitors. O95398;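 also: plate controls were vehicle for no effect and positive control for full effect; nearly all actives have a fitted effect of over 50% in size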
EPAC2 ag = activates human EPAC2 exchange factor | EPAC2 activation, biochemical qHTS; response scale: 100% = 6.5 mM cAMP response | Potency, µM (series often up to 154 µM), for the others: top-dose activation, usual class: activators | 360,000 compounds, 0.079% hits | AID 720711; also: nearly all actives have a fitted effect of over 50% in size
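Setup: EPAC2 100 nM, labeled Rap1B complex 250 nM, free GDP 50 uM. Compound titrations pinned in, brief spin, 5 min room temperature incubation. Kinetic fluorescence read over 30 min, normalized to 6.5 mM cAMP.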
EPAC2 antag = EPAC2 (human) antagonism. Q8WZA2. EPAC2 GEF exchange of Rap1B-BODIPY-GDP, fluorescence. Potency, µM (series often up to 114 µM), without a hit: at the highest dose activity, negative = inhibition, usual class: inhibitors. 360,000 compounds, 0.18% hits. AID 720708; also: % is scaled to controls: 0 for no effect and ±100 for the full control effect; nearly all actives have a fitted effect of over 45% in size
EPAC1 agonist = agonists of human EPAC1 | O95398 | EPAC1 agonist qHTS, biochemical assay; response scale: 100% = response to 6.5 mM cAMP | Potency, µM (series often up to 154 µM), without a hit: top-dose activation, most hits filed as activators | 360,000 compounds, 0.073% hits | AID 720707; also: nearly all actives have a fitted effect of over 60% in size
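Fluorescent GDP-exchange assay: 100 nM EPAC1 with 250 nM Rap1B preloaded with BODIPY-GDP and 50 uM GDP; compounds tested as concentration series, 5 min at room temperature, then read every 5 min for 30 min (ex 480/em 540 nm); normalized to 6.5 mM cAMP.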
Active calls of the source: *; ? = inconclusive; · = no result given. Calls follow the shape of the dose curve; as a rule, active = well fitted curve in the direction sought with a large enough effect; inconclusive = small, poorly fitted or top-dose-only effect, or another doubt; inactive = no such curve, though single readings can be large; an effect the other way counts as inactive or inconclusive. Potency is read from the fitted curve at half-maximal effect.

SMILES	USP1-UAF1 inh	EPAC1 antagonist	EPAC2 ag	EPAC2 antag	EPAC1 agonist
CCc1nc2c(OCc3ccc(F)c(F)c3)cccn2c1N(C)C(=O)c1ccc(OC)cc1	·	-17%	5%	-16%	2%
CCN(CC)Cc1c(O)ccc2c1O/C(=C\C=C\c1ccccc1)C2=O	32µM*	-13%	21%	29%	?
CCCCC(=O)N(C)c1c(CC)nc2c(OCc3ccc(C(F)(F)F)cc3)cccn12	·	-23%	0%	20µM*	-15%
CCOc1cc(C(=O)N=c2sccn2C)cc(Br)c1OC	?	11%	11%	-8%	1%
O=C(Nc1cccc(Cl)c1)N(Cc1nc2ccccc2c(=O)[nH]1)C1CCCC1	-4%	-5%	13%	-8%	16%
O=C1c2cc(CO)cc(O)c2C(=O)c2c(O[C@@H]3OC(CO)[C@@H](O)[C@@H](O)[C@@H]3O)cccc21 (stereo partly drawn)	-2%	1%	2%	-13%	-8%
O=C(O)c1cc(O)c2c(c1)[C@@H]([C@H]1c3cc(C(=O)O)cc(O)c3C(=O)c3c(O[C@@H]4O[C@H](CO)[C@@H](O)[C@H](O)[C@H]4O)cccc31)c1cccc(OC3O[C@H](CO)[C@@H](O)[C@H](O)[C@H]3O)c1C2=O (stereo partly drawn)	5.6µM*	?	8%	?	5%
CC1CCN(c2ccc3c(c2)S(=O)(=O)c2ccccc2C3=O)CC1	?	40%	28%	11%	89µM*
N/N=C/C(=N\Nc1ccc(Cl)cc1)C(=O)c1ccncc1	-4%	-18%	-3%	-8%	9%
COc1ccc(-c2csc(NC(=O)c3ccccc3NS(=O)(=O)c3ccc(F)c(F)c3)n2)cc1	-25%	50µM*	10%	16µM*	-1%
O=C(NCC1CCN(Cc2ccc(F)cc2)CC1)Nc1cc(F)ccc1F	-19%	-6%	13%	5%	7%
CC1=NOC(=O)/C1=C\c1ccc(-c2cc(Cl)ccc2Cl)o1	-6%	-12%	1%	79µM*	3%
O=C1C(Nc2ccccc2)=C/C(=N/S(=O)(=O)c2cccs2)c2ccccc21	2.5µM*	-3%	11%	-32%	-3%
COCCn1c(SCC(=O)c2c[nH]c3ccccc23)nc2cc(C(=O)NCC(C)C)ccc2c1=O	-11%	·	·	·	·
CCN(CC(=O)Nc1ccc(NC(C)=O)cc1)C(=O)c1c(C)nn(Cc2ccc(C)cc2)c1Cl	-15%	-1%	8%	-1%	-1%
COc1cc(/C=C/C(=O)NC(=O)c2ccccc2O)ccc1O	-22%	2%	9%	-3%	13%
COc1cccc(/C=C2\SC(=S)NC2=O)c1OS(=O)(=O)c1ccc(NC(C)=O)cc1	-19%	79µM*	1%	3%	-9%
CSCCC(C(=O)O)N1C(=O)c2ccc(C(=O)O)cc2C1=O (stereo not drawn)	-15%	5%	10µM*	-5%	3%
O=C(O)c1ccccc1NS(=O)(=O)c1ccc(N/N=C/c2ccc(O)c(O)c2)c([N+](=O)[O-])c1	?	16µM*	-25%	56µM*	-14%
COc1cc(/C=C/C(=O)O)ccc1OS(=O)(=O)c1c(C)c(C)cc(C)c1C	-9%	-6%	8%	-4%	-4%
COC(=O)c1cn(C(=O)c2cc(OC)c(OC)c(OC)c2)c2ccccc12	-24%	1%	5%	18µM*	-1%
O=C(COc1cccc(OC(F)F)c1)Nc1ccc(SC(F)F)cc1	-10%	-3%	-20%	25µM*	13%
COc1ccc(-c2csc3nc(C)nc(N4CCCCC4)c23)cc1OC	-14%	-4%	8%	28µM*	-1%
CCOc1ccc(NC(=NCc2ccc3c(c2)OCO3)SC2CC(=O)N(c3ccc(C(=O)O)cc3)C2=O)cc1 (stereo not drawn)	-2%	28µM*	1%	-15%	?
O=C(O)c1ccccc1/C=N/Nc1ccc(S(=O)(=O)N2CCOCC2)cc1[N+](=O)[O-]	?	-1%	-4%	-19%	9%
COc1cc(/C=C2\SC(=S)N(Nc3ncc(C(F)(F)F)cc3Cl)C2=O)ccc1O	-23%	-24%	-12%	-5%	-8%
COc1ccc(C2=NN(c3ccc(C=O)cc3)C(c3ccccc3)C2)cc1 (stereo not drawn)	-19%	-13%	10%	4%	12%
CCOc1cccc(CNn2cnnc2)c1OCc1ccccc1Cl	-2%	7%	0%	-1%	5%
COc1ccccc1/C=C/C=C1\Oc2c(ccc(O)c2CN(C)C)C1=O	25µM*	34%	?	75%	?
C/C(=C\C(=O)c1cccnc1)Nc1ccc(O)cc1	-9%	-5%	7%	2%	3%

From PubChem BioAssay
